Results: PubChem BioAssay (NCATS)
Values joined by “and” are separate entries in the source; they are usually repeats but may differ in a detail not shown here. Identical values can stand only once. Records with an inconclusive call do not appear. Active and inactive are the calls of the source. Unless noted, the call rests on the fitted dose curve; in most records, active means well fitted curve in the direction sought with a large enough effect; inconclusive means small, poorly fitted or top-dose-only effect, or another doubt; inactive means no such curve, though single readings can be large; an effect the other way counts as inactive or inconclusive.

Key:
[1] = qHTS to identify inhibitors of the type 1 interferon - major histocompatibility complex class I in skeletal muscle: primary screen against the NCATS LOPAC collection (AID 1347405);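 further: lytic HiBiT luminescence reporting HLA-B protein level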; further: potency means the concentration at half of the fitted maximal effect
Outline: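 Immortalized human C25cl48 myoblasts with HiBiT knocked into endogenous HLA-B*08:01 were stimulated with 4.0 ng/ml IFN-beta and given compounds in a 7-point, 1:4.3 titration from 46 uM final; after 24 hrs, lytic HiBiT luminescence was read.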

[2] = qHTS for inhibitors of adenylyl cyclases using a fission yeast platform: a pilot screen against the NCATS LOPAC library (AID 1347410);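 further: plate controls were DMSO vehicle for no effect and DPI positive control for full effect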
Outline: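 GFP from fbp1-GFP reporter, read by Acumen laser cytometry, indicates AC inhibition in fission yeast expressing AC9, GNAS and PDE4D2. Cells grown 18 h in the dark at 30C with compounds, final up to 57 uM.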

[3] = target: Protein phosphatase 1D (Homo sapiens) (UniProt O15297); test: RapidFire Mass Spectrometry qHTS Assay for Modulators of WT P53-Induced Phosphatase 1 (WIP1) (AID 1347424);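 further: amount of dephosphorylated VEPPL-S-QETFS peptide product formed by WIP1; series mostly up to about 63 µM; plate controls were DMSO wells for no effect and GSK830371 inhibitor control at 10 µM for full effect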
Sequence of Protein phosphatase 1D (Homo sapiens) (O15297 whole entry, looked up): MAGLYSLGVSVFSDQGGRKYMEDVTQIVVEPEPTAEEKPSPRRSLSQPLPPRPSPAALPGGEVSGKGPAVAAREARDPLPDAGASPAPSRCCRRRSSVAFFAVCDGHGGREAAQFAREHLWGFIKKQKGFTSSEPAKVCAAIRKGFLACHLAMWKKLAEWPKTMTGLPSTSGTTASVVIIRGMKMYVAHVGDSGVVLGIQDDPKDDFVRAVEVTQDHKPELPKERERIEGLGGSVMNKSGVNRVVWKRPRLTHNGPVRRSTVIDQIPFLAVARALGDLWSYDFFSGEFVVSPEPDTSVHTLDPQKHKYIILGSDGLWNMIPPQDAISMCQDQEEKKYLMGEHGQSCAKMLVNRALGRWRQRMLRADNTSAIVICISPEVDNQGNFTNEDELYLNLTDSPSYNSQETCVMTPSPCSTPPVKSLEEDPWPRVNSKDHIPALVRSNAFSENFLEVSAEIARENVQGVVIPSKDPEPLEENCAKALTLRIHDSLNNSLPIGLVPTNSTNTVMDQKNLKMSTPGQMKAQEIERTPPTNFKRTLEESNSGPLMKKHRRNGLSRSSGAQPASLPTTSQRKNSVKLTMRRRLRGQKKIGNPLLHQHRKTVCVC
Outline: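 10 nM WIP1 preincubated with compounds 1 hr at room temperature in pH 7.5 Tris buffer with 30 mM MgCl2, 1 mM TCEP; 2 uM VEPPL-pS-QETFS phosphopeptide for 5 min, formic acid quench; dephosphorylated product quantified by RapidFire MS against labelled standard.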

[4] = Validation qHTS assay for inhibitors of Activation Induced Cytidine Deaminase (AID): UDG Counterscreen signal (AID 1347427); further: 0% is about no effect
Outline: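 Counterscreen read of UDG activity (2 U/mL, 4/3x) in the FRET deamination format with AID (1 uM, 4/3x), DJC20/DJC23 substrates (250 nM, 4x), 4 h at room temperature. NaOH stop, fluorescence at 560 ex/665 em.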

[5] = target: Single-stranded DNA cytosine deaminase (Homo sapiens) (UniProt Q9GZX7); test: Validation qHTS assay for inhibitors of Activation Induced Cytidine Deaminase (AID): AID signal (AID 1347429); further: on the % scale 0 is the no-effect control and ±100 the full control effect
Sequence of Single-stranded DNA cytosine deaminase (Homo sapiens) (Q9GZX7 whole entry, looked up): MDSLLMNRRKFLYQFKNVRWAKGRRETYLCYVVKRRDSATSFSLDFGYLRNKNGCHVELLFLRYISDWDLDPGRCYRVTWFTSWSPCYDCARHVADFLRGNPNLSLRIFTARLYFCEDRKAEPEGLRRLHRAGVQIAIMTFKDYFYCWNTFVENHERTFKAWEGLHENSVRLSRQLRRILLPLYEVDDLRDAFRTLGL
Outline: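 AID and UDG were combined and compounds added at final up to 114 uM, then DJC20/DJC23 FRET substrate was added for 4 hr at room temperature. NaOH was then added for 30 min before fluorescence was read at 540/590 nm.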

[6] = Primary qHTS for inhibitors of La Crosse Virus (LACV) - induced cell death in SH-SY5Y cells (AID 1508616);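 further: top concentration of the series differs between compounds; 0% = infected DMSO wells and 100% = uninfected DMSO wells; higher means more rescue of cells from virus-induced death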
Outline: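 Luminescent ATP readout (ATPLite 1step, 5 min room temperature) measured rescue from LACV-induced death after 6 days of infection at 0.01 MOI; normalized to infected DMSO wells and uninfected DMSO wells.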

[7] = target: Calcium and integrin-binding protein 1 (Homo sapiens) (UniProt Q99828); test: Primary qHTS for Identification of Calcium Integrin Binding Protein 1 (CIB1) Competitor (AID 1508620);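 further: GST tagged CIB1 binding a fluorescein labelled alphaIIb integrin peptide tracer; top concentration of the series differs between compounds; on the % scale 0 is the no-effect control and ±100 the full control effect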
Sequence of Calcium and integrin-binding protein 1 (Homo sapiens) (Q99828 whole entry, looked up): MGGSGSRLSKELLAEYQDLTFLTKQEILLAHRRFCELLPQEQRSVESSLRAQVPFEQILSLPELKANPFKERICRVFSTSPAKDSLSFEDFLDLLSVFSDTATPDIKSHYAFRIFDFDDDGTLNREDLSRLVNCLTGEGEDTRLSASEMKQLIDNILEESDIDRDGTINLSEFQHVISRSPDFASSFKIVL
Outline: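 Fluorescence polarization competition: GST-tagged CIB1 (1 uM final) preincubated with compound 15 min at room temperature, then FITC-labelled alphaIIb peptide (100 nM final) added. After 15 min at room temperature, polarization read at Ex 480/Em 540.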

[8] = A High-Content qHTS Against Drug Library for the Identification of Small Molecules that Inhibit DYT1 Early Onset Primary Dystonia-Associated Cell Pathology (AID 1645839; calls by dose curve; further: series mostly up to about 46 µM)
Outline: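 Flp-In T-REx 293 cells with tetracycline-inducible EGFP-delE hTOR1A (WT EGFP-hTOR1A as reference), 800 cells/well; compound added with tetracycline, 48 h at 37 C. Fixed, permeabilized cells imaged; %pathology (punctate TorsinA) primary, cell count counterscreen.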

[9] = target: Cytochrome P450 2C9 (Homo sapiens) (UniProt P11712); test: Cytochrome P450 family 2 subfamily C member 9 (CYP2C9) small molecule antagonists: luciferase biochemical (cell-free) qHTS assay (AID 1645842; active means well fitted curve in the direction sought with a large enough effect in the repeat runs; an effect the other way counts as inactive or inconclusive; further: nearly all actives have a fitted effect of over 55% in size; further: potency means the concentration at half of the fitted maximal effect)
Sequence of Cytochrome P450 2C9 (Homo sapiens) (P11712 whole entry, looked up): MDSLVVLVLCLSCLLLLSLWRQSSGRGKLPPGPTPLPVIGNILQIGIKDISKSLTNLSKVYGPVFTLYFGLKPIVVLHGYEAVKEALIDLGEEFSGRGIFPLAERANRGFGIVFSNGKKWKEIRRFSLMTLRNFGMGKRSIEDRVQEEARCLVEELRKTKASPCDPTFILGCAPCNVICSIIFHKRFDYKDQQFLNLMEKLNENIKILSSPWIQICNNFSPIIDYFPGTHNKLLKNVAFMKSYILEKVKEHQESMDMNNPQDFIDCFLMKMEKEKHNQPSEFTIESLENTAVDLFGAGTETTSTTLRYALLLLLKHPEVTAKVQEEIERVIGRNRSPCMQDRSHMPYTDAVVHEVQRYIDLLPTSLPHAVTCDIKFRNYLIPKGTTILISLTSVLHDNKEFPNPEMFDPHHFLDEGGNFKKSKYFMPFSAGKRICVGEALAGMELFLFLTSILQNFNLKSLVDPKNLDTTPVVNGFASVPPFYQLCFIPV
Outline: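 Luminescence, after 20 min with luciferin detection reagent, reflected CYP2C9 turnover during a 1 h NADPH-driven reaction at 37C. Enzyme-substrate mix contained 0.4% bovine serum albumin and was preincubated with compound 10 min at room temperature.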

[10] = target: Papain (Carica papaya) (UniProt P00784); test: Primary qHTS assay for inhibitors of the protease papain (AID 1645873);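 further: papain turnover of Z-FR-AMC read as the AMC fluorescence gain over 10 min; series mostly up to about 50 µM; on the % scale 0 is the no-effect control and ±100 the full control effect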
Sequence of Papain (Carica papaya) (P00784 whole entry, looked up): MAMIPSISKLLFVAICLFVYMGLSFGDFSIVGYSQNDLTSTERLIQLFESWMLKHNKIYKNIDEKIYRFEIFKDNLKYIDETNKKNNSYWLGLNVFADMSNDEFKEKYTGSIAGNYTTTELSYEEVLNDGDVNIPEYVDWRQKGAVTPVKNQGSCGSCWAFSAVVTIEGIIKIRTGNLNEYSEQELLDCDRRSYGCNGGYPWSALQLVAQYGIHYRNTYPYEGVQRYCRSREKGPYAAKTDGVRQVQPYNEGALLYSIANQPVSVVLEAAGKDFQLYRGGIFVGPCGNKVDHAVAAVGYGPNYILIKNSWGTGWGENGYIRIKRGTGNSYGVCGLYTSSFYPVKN

[11] = target: Protein phosphatase 1D (Homo sapiens) (UniProt O15297); test: Rhodamine-PBP qHTS Assay for Modulators of WT P53-Induced Phosphatase 1 (WIP1) (AID 1347425); further: % of control where 0% means no effect
Outline: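 WIP1 (5 nM final) was preincubated with compound for 1 hour at room temperature. It then dephosphorylated 10 uM VEPPL-pS-QETFS peptide in Tris-HCl pH 7.5 with 30 mM MgCl2. Released Pi was detected by 10 uM Rh-PBP fluorescence (ex 525/em 598 nm) read at 1-min intervals for 11 min, as delta f1 - f0.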

[12] = target: Calcium and integrin-binding protein 1 (Homo sapiens) (UniProt Q99828); test: Validation qHTS for Identification of Calcium Integrin Binding protein 1 (CIB1) Competitor (AID 1508618); further: on the % scale 0 is the no-effect control and ±100 the full control effect
Outline: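 Fluorescence polarization with 1 uM CIB1-GST and 100 nM FITC-alphaIIb peptide in HEPES pH 7.4, NaCl, 5 mM CaCl2, Tween20. Compounds at up to 114 uM final, preincubated with protein 15 min; read after 15 min more at RT.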

[13] = target: Cytochrome P450 2D6 (Homo sapiens) (UniProt P10635); test: Cytochrome P450 family 2 subfamily D member 6 (CYP2D6) small molecule antagonists: luciferase biochemical (cell-free) qHTS assay (AID 1645840; active means well fitted curve in the direction sought with a large enough effect in the repeat runs; an effect the other way counts as inactive or inconclusive; further: nearly all actives have a fitted effect of over 55% in size; further: potency means the concentration at half of the fitted maximal effect)
Sequence of Cytochrome P450 2D6 (Homo sapiens) (P10635 whole entry, looked up): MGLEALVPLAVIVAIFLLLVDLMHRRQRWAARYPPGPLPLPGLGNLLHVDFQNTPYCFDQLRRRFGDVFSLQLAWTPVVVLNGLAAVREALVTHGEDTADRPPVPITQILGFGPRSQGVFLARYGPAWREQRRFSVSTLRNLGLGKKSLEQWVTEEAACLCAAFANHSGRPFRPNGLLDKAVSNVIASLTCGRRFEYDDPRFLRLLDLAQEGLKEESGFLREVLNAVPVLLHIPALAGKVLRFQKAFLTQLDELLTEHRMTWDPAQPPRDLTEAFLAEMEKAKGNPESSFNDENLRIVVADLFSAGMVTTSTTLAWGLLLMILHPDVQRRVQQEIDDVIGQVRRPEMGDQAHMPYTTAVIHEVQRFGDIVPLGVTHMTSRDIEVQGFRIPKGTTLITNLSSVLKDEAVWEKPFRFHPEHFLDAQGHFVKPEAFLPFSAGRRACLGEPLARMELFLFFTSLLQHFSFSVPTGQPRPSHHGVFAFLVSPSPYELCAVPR
Outline: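 P450-Glo luminescent screen: recombinant CYP2D6 enzyme–proluciferin substrate mix preincubated with compound 10 min at room temperature, then NADPH regeneration added for 1 h at room temperature. Detection reagent added for 20 min; luciferin light read as relative luminescence units.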

[14] = Primary qHTS for small molecule stabilizers of the endoplasmic reticulum resident proteome: Secreted ER Calcium Modulated Protein (SERCaMP) assay (AID 1508630); further: on the % scale 0 is the no-effect control and ±100 the full control effect
Outline: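 GLuc-SERCaMP-expressing SH-SY5Y cells, pretreated 16 h with compound, are challenged with thapsigargin to empty ER calcium stores; after 4 h, coelenterazine is added directly to the medium and luminescence is imaged.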

[15] = qHTS to identify inhibitors of the type 1 interferon - major histocompatibility complex class I in skeletal muscle: primary screen against the NCATS Pharmaceutical Collection (AID 1347407)
Outline: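 Compounds […] were added to CRISPR-engineered HLA-B-HiBiT C25cl48 human myoblasts with 4.0 ng/ml IFN-beta. After 24 hrs at 37 C, cells were lysed and HiBiT luminescence measured.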

[16] = target: Cytochrome P450 3A4 (Homo sapiens) (UniProt P08684); test: Cytochrome P450 family 3 subfamily A member 4 (CYP3A4) small molecule antagonists: luciferase qHTS assay (AID 1645841; active means well fitted curve in the direction sought with a large enough effect in the repeat runs; an effect the other way counts as inactive or inconclusive; further: nearly all actives have a fitted effect of over 45% in size)
Sequence of Cytochrome P450 3A4 (Homo sapiens) (P08684 whole entry, looked up): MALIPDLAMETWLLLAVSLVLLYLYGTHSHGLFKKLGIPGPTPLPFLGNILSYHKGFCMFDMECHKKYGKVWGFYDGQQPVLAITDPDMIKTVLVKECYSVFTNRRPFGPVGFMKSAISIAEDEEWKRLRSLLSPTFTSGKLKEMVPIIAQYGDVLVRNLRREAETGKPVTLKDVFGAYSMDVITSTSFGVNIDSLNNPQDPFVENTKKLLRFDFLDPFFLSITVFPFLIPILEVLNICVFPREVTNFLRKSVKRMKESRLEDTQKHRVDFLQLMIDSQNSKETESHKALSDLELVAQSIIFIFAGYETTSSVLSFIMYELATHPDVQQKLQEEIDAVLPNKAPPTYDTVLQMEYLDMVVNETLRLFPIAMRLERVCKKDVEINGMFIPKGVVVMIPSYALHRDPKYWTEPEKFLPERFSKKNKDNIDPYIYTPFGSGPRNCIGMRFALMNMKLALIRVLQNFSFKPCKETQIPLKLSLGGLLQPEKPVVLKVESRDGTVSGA
Outline: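 P450-Glo CYP3A4 enzyme with proluciferin substrate preincubated 10 min with compound at room temperature, then NADPH regeneration 1 h. Luciferin detection reagent added for 20 min; luminescence recorded. Ketoconazole positive control.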

[17] = Cell Viability qHTS for small molecule stabilizers of the endoplasmic reticulum resident proteome (AID 1508629); settings: cell viability counter-screen, 100 nM thapsigargin for final 4 h

CCOC(=O)C1=C(C)NC(C)=C(C(=O)OC)C1c1cccc([N+](=O)[O-])c1 (stereo unspecified)
inactive: outcome [2] | Potency [3] | outcome [4] | Potency [5] | Potency [6] | Potency [7] | Potency [8] | Potency [10]
active: Potency [1] 12.6 µM | Potency [9] 0.436 µM

COCCCC/C(=N\OCCN)c1ccc(C(F)(F)F)cc1
active: Potency [9] 11 µM
inactive: Potency [1] | outcome [2] | Potency [3] | outcome [11] | Potency [5] | Potency [6] | outcome [12] | Potency [7] | Potency [10]

Nc1c2c(nc3ccccc13)CCCC2O (stereo unspecified)
inactive: Potency [1] | outcome [2] | Potency [3] | outcome [11] | Potency [6] | outcome [12] | Potency [7] | Potency [8] | Potency [9] | Potency [10]
active: Potency [13] 15500 nM

CC(C)COCC(CN(Cc1ccccc1)c1ccccc1)N1CCCC1 (stereo unspecified)
active: Potency [13] 34.7 nM
inactive: Potency [1] | outcome [2] | Potency [3] | outcome [11] | outcome [4] | Potency [6] | outcome [12] | Potency [7] | Potency [14] | Potency [10]

CN(C)CC/C=C1\c2ccccc2COc2ccccc21
inactive: Potency [15] | outcome [2] | Potency [3] | outcome [11] | outcome [4] | Potency [6] | outcome [12] | Potency [7] | Potency [9] | Potency [10]

CCN1CCC[C@H]1CNC(=O)c1c(O)c(Cl)cc(Cl)c1OC
inactive: Potency [1] | outcome [2] | Potency [3] | outcome [11] | outcome [4] | Potency [6] | outcome [12] | Potency [7] | Potency [8] | Potency [9] | Potency [10]

O=C(O)CN(CCOCCOCCN(CC(=O)O)CC(=O)O)CC(=O)O
inactive: activity change, negative = inhibition [15] 1.04% [at 0.727 µM] | outcome [2] | activity change, negative = inhibition [3] 15.2% [at 0.505 µM] | activity change, negative = inhibition [11] -3.01% [at 0.575 µM] | outcome [4] | Potency [5] | Potency [6] | outcome [12] | activity change, negative = inhibition [7] 0.103% [at 1.07 µM] | activity change, negative = inhibition [13] 2.42% [at 0.91 µM] | activity change, negative = inhibition [9] 9.82% [at 0.91 µM] | Potency [10]

CC(C)[N+](C)(CCOC(=O)C1c2ccccc2Oc2ccccc21)C(C)C
inactive: Potency [1] | outcome [2] | Potency [3] | outcome [11] | outcome [4] | Potency [6] | outcome [12] | Potency [7] | Potency [9] | Potency [10]
active: Potency [13] 309 nM

CC(C(=O)O)c1ccc(CC2CCCC2=O)cc1 (stereo unspecified)
inactive: Potency [15] | outcome [2] | Potency [3] | outcome [11] | outcome [4] | Potency [5] | Potency [6] | outcome [12] | Potency [7] | Potency [14] | Potency [8] | outcome [16] | Potency [9] | Potency [10]

CN=C(NC#N)NCCSCc1nc[nH]c1C
active: Potency [9] 13.8 µM
inactive: Potency [1] | outcome [2] | Potency [3] | outcome [11] | Potency [6] | outcome [12] | Potency [7] | Potency [14] | Potency [10]

CN(C)CC[C@@H](c1ccc(Br)cc1)c1ccccn1
inactive: outcome [2] | Potency [3] | outcome [11] | Potency [5] | Potency [6] | outcome [12] | Potency [7] | Potency [14] | Potency [9] | Potency [10]

CCOC(=O)C1=C(C)NC(C)=C(C(=O)OC)C1c1cccc(Cl)c1Cl (stereo unspecified)
inactive: outcome [2] | Potency [3] | Potency [6] | Potency [7]

NCCCNCCSP(=O)(O)O
inactive: outcome [2] | activity change, negative = inhibition [3] 0.628% [at 12.6 µM] | activity change, negative = inhibition [11] 1.47% [at 11.5 µM] | Potency [5] | Potency [6] | outcome [12] | Potency [7] | Potency [14] | % pathology change, negative = correction [8] 18.3% [at 9.22 µM] | activity change, negative = inhibition [13] -0.206% [at 11.5 µM] | activity change, negative = inhibition [9] 13.8% [at 11.5 µM] | Potency [10]

NC(N)=N/N=C/c1c(Cl)cccc1Cl
inactive: outcome [2] | Potency [3] | outcome [11] | Potency [5] | Potency [6] | outcome [12] | Potency [7] | Potency [14] | Potency [9] | Potency [10]

CCN(CC)CCCN(c1ccccc1)C1Cc2ccccc2C1
active: Potency [13] 38.9 nM
inactive: Potency [15] | outcome [2] | Potency [3] | outcome [11] | Potency [5] | Potency [6] | outcome [12] | Potency [9] | Potency [10]

Cc1scc2c1N(C(=O)CN1CCN(C)CC1)c1ccccc1NC2=O
inactive: Potency [15] | outcome [2] | Potency [3] | outcome [11] | Potency [6] | outcome [12] | Potency [7] | Potency [14] | Potency [13] | Potency [9] | Potency [10]

c1cnc(N2CCN(Cc3ccc4c(c3)OCO4)CC2)nc1
inactive: outcome [2] | Potency [3] | outcome [11] | outcome [4] | Potency [5] | Potency [6] | outcome [12] | Potency [7] | Potency [14] | Potency [8] | Potency [10]
active: Potency [9] 11 µM

C[C@]12CCC(=O)C=C1CC[C@@H]1[C@@H]2C(=O)C[C@@]2(C)[C@H]1CC[C@]2(O)C(=O)CO
inactive: outcome [2] | Potency [3] | outcome [11] | Potency [5] | Potency [6] | outcome [12] | Potency [7] | Potency [14] | Potency [13] | Potency [9]

CCCCNC(=O)NS(=O)(=O)c1ccc(C)cc1
inactive: outcome [2] | Potency [3] | outcome [11] | outcome [4] | Potency [6] | outcome [12] | Potency [7] | Potency [8] | Potency [10]

Cc1cccc(C)c1NC(=O)C(C)N (stereo unspecified)
inactive: outcome [2] | Potency [3] | outcome [11] | outcome [4] | Potency [5] | Potency [6] | outcome [12] | Potency [7] | Potency [14] | Potency [13] | Potency [9] | Potency [10]

NC(=Nc1ccccc1)Nc1ccccc1
inactive: Potency [15] | Potency [3] | outcome [11] | Potency [6] | Potency [7] | max response [17] 21.8% | Potency [8] | Potency [9]
active: Potency [13] 461 nM and 1.55 µM

OC(CCN1CCCCC1)(c1ccccc1)C1CCCCC1 (stereo unspecified)
inactive: outcome [2] | Potency [3] | outcome [11] | Potency [5] | Potency [6] | max response [17] 13.7% | Potency [9] | Potency [10]

CC(C)(Oc1ccc(CCNC(=O)c2ccc(Cl)cc2)cc1)C(=O)O
inactive: outcome [2] | Potency [3] | outcome [11] | outcome [4] | Potency [6] | outcome [12] | Potency [7] | Potency [14] | Potency [10]
